# An excerpt weighted towards active compounds, which were near 2.5% of everything screened.
# Cruzain inh Det: cruzain (T. cruzi) inhibition with detergent; P25779; purified cruzain, Z-FR-AMC fluorescence, 0.01% Triton; Potency, µM, inactives show max response, negative = inhibition, usual class: inhibitors; hit rate 0.43% among 200,000;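 further: plate controls were neutral wells for no effect and buffer without enzyme for full effect; nearly all actives have a fitted effect of over 40% in size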
# Target sequence (P25779 123-467 limits assumed): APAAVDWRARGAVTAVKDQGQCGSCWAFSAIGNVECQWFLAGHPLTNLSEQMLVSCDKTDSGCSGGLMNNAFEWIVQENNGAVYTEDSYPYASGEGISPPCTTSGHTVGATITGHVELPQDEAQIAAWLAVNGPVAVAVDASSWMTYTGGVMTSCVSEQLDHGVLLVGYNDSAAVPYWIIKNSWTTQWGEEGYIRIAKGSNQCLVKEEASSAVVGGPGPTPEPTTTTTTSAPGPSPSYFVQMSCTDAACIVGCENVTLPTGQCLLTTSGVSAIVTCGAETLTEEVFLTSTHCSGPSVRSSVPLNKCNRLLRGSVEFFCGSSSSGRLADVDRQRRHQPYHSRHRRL
#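 Read-out: AMC fluorescence (360 nm excitation, 450 nm emission), four reads over 2 min, first-to-third difference used. Conditions: cruzain 1.5 nM, Z-FR-AMC 2 uM, pH 5.5 acetate, 5 mM DTT, 0.01% Triton X-100.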
# Cruzain noTriton: blocks cruzain activity in detergent-free assay. Potency, µM, inactives show max response, negative = inhibition, actives largely listed as inhibitors. hit rate 2.3% among 200,000. purified cruzain, Z-FR-AMC fluorescence, no detergent. AID 1476. P25779;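 further: plate controls were enzyme without inhibitor for no effect and buffer without enzyme for full effect; nearly all actives have a fitted effect of over 40% in size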
#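 Purified cruzain at 1.5 nM, pre-incubated 15 min with compound at room temperature in 100 mM sodium acetate pH 5.5, 5 mM DTT, 0.00005% Triton X-100. Reaction started with 2 uM Z-FR-AMC; AMC fluorescence increase over 60 s gives rate.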
# Numbers without * were called inactive; ? = inconclusive; ! = not active in a repeat. The call rests on the fitted dose curve; in most records, active means well fitted curve in the direction sought with a large enough effect; inconclusive means small, poorly fitted or top-dose-only effect, or another doubt; inactive means no such curve, though single readings can be large; an effect the other way counts as inactive or inconclusive. Potency means the concentration at half of the fitted maximal effect.
SMILES,Cruzain inh Det,Cruzain noTriton
Oc1cccc2ccc(SSc3ccc4cccc(O)c4n3)nc12,-0.7%,-3.5%
O=C(Nc1ccccc1)/C(=C\c1ccncc1)NC(=O)c1ccccc1,-0.9%,-2.5%
O=C(Nc1nc(-c2ccc3ccccc3c2)cs1)C1CCN(S(=O)(=O)c2cccs2)CC1,-2.2%,3.16µM*
CCN(CCCNC(=O)c1cc2cc3ccc(OC)cc3nc2s1)c1ccccc1,20µM*,31.6µM*
COc1ccc(N2CCN(CCCNC(=O)c3nnc(Cc4ccccc4Cl)o3)CC2)cc1,-1.9%,13.2%
COC(=O)c1ccc(C(NC(=O)c2ccco2)[C@]2(C)C[C@H]2C2CCCCC2)cc1 (stereo partly specified),-4.8%,-6.8%
NC=O,2.7%,3.5%
CSc1nnc(-c2ccco2)c(-c2ccco2)n1,14.1µM*,12.6µM*
O=C(COC(=O)Cc1c(F)cccc1Cl)NCCC1=CCCCC1,-3.4%,0.9%
Cc1cccc2c1-c1sc(C(=O)NCCc3ccc(Cl)cc3)cc1CO2,-5.0%,25.1µM*
CS(=O)(=O)Nc1cccc(-c2cc(NCc3ccccc3)ncn2)c1,-2.7%,-1.1%
C#CCn1c(=NC(=O)c2ccc(S(=O)(=O)N3CCCc4ccccc43)cc2)sc2cc(S(N)(=O)=O)ccc21,-2.0%,7.94µM*
CCn1c(CSc2nnc(C)n2-c2ccccc2)nc2cc(S(=O)(=O)N(C)C)ccc21,6.0%,4.7%
Fc1ccccc1Nc1nc2ccccc2n2nnnc12,-0.4%,25.1µM*
Cc1cccc(C(=O)NNC(=O)c2cc3cc4ccccc4nc3s2)c1,3.5%,20µM*
CCN(CC)S(=O)(=O)c1ccc(N=Nc2c(C)[nH]n(C(N)=S)c2=O)cc1,-24.6%,-18.8%
Cc1cc(=O)n(CC(=O)N2CCN(c3ccc(F)cc3)CC2)c2c1c(C)nn2C,-3.0%,?
O=C(Nc1cccnc1Cl)C1c2ccccc2Oc2ccccc21,2.6%,1.0%
CC(=O)c1ccc(NC(=O)c2ccc3c(c2)N(Cc2cccc(Cl)c2)C(=O)c2ccccc2S3=O)cc1 (stereo unspecified),-0.5%,-13.8%
COc1ccc(-c2onc(C)c2C)cc1S(=O)(=O)NCc1ccc(Br)cc1,-1.7%,-1.6%
O=c1cc(CSc2nnnn2-c2ccccc2)nc2scc(-c3ccccc3)n12,-3.2%,25.1µM*
COc1cc2c(cc1NC(=O)C(C)N1CCN(S(=O)(=O)c3ccccc3[N+](=O)[O-])CC1)oc1ccccc12 (stereo unspecified),2.6%,0.794µM*
COc1cccc(-c2csc(N3CCN(S(=O)(=O)c4ccc(F)cc4)CC3)n2)c1,-0.3%,25.1µM*
COC(=O)C=P(c1ccccc1)(c1ccccc1)c1ccccc1,1.7%,-2.1%
Cc1ccc(C(c2c(O)cc(C)n(Cc3ccco3)c2=O)N2CCC(C)CC2)cc1 (stereo unspecified),1.3%,?
SMILES,Cruzain inh Det,Cruzain noTriton
O=C1C2C3c4ccccc4C(c4ccccc43)C2C(=O)N1c1nc(-c2ccccc2)cs1 (stereo unspecified),-3.2%,?
CCOc1cc2[nH]c(=O)n(CCCC(=O)N3CCN(c4ccc(OC)cc4)CC3)c(=O)c2cc1OCC,2.5%,8.8%
N#CS.N=C=S.N=C=S.[Cu].[NH2-].[NH2-].[NH2-].[NH2-].c1ccc2ncccc2c1,-0.5%,19.9%
CC1=C(C(=O)Nc2ccccc2)C(c2ccco2)C(C#N)=C(SCC(=O)Nc2cccc(C)c2C)N1 (stereo unspecified),-7.8%,?
CCC(C)NC(=O)c1cc2c(Cl)nc3ccc(C)cc3c2s1 (stereo unspecified),-1.1%,2.2%
COC(=O)c1sc(-c2ccccc2)cc1NC(=O)Nc1ccc(Cl)cc1,-3.2%,?
COC(=O)C(NC(=O)CC(C)C)(Nc1nc2c(s1)CCCC2)C(F)(F)F (stereo unspecified),0.2%,-3.5%
O=C(NC(Nc1cc(C(F)(F)F)ccc1Cl)C(=O)c1ccccc1)c1ccccc1 (stereo unspecified),-1.9%,?
COc1ccc(NC(=O)C(=O)N/N=C/c2cc(C)n(-c3cccc(Cl)c3Cl)c2C)c(OC)c1,-4.2%,12.6µM*
O=C1c2cccc(O)c2C(=O)c2c(O[C@@H]3O[C@H](CO)[C@@H](O)[C@H](O)[C@@H]3O)cccc21,1.1%,-5.5%
O=C(Cn1c(=O)sc2ccccc21)Nc1ccccc1,8.2%,-12.4%
Cc1ccc(-n2c(O)c(C=Nc3ccc4c(c3)OCO4)c3ccccc3c2=O)cc1C,-1.1%,10µM*
Cc1nn(Cc2c(Cl)cccc2Cl)c(C)c1NC(=O)c1sc2ccccc2c1Cl,-5.8%,-2.9%
COc1ccccc1C(=O)N1c2ccccc2C(C)(c2ccc(Cl)cc2)CC1(C)C (stereo unspecified),-7.1%,-24.8%
CCc1ccc(NCc2cccn2-c2nnc(N3CCCCCC3)s2)cc1,-8.3%,3.8%
O=C(CSc1nc2cc(S(=O)(=O)N3CCOCC3)ccc2o1)NC1CCCc2ccccc21 (stereo unspecified),-3.0%,25.1µM*
c1ccc(C(CCN2CC3CCC(CC3)C2)c2ccccc2)cc1,1.0%,-2.6%
CN(Cc1ccco1)c1ccnc(-c2cccc(C#N)c2)n1,-14.5%,-1.0%
CCc1cc2cc3c(cc2nc1SCC(=O)Nc1cc(C)on1)OCO3,-2.4%,25.1µM*
Cc1ccc(NC(=S)/C(=C(\[O-])c2ccc(C)c([N+](=O)[O-])c2)[n+]2ccccc2)cc1C,-6.3%,25.1µM*
Cc1ccc(-n2nnnc2SCC(=O)NC(=O)Nc2ccc3c(c2)OCCO3)cc1,-2.8%,-12.4%
COc1ccc(NS(=O)(=O)c2ccc(N/N=C/c3ccc(N4CCOCC4)cc3)c([N+](=O)[O-])c2)cc1,-4.7%,25.1µM*
Nc1c(C(=O)c2ccc(F)cc2)sc(Nc2ccccc2F)c1S(=O)(=O)c1ccc(Br)cc1,-1.1%,-26.5%
CN(C)NC(=S)Nc1ccc(Cl)cc1,5.8%,17.1%
O=C(Cn1c(=O)c2ccccc2n(CC(=O)Nc2ccc(Cl)cc2)c1=O)NCCc1ccccc1,-0.2%,12.6µM*
SMILES,Cruzain inh Det,Cruzain noTriton
Nc1ccc(Nc2ccccc2N)cc1,-9.1%,25.1µM*
CCn1c2c(c(=O)n3ncc(C(=O)Nc4ccc(C(=O)OC)cc4)c13)CN(Cc1ccc(OC)cc1)CC2,-8.4%,?
Cc1ccc(CCNC(=O)CCN2N=C(c3ccc(C)cc3)CCC2=O)cc1,2.4%,?
O=C(Nc1ccc(NC(=O)C23CC4CC(CC(C4)C2)C3)cc1)c1cc(F)c(F)cc1Cl,6.3%,25.1µM*
Cc1ccc(Nc2sc(C(=O)c3ccccc3)c(N)c2C(=O)NC(C)C)cc1,-2.9%,9.2%
COc1ccccc1CNC(=O)CCCn1nc(C)c2sc3ccccc3c2c1=O,-3.7%,10µM*
CC1=C(C(=O)Nc2ccccc2)C(c2ccco2)C(C#N)=C(SCc2ccccc2)N1 (stereo unspecified),-5.4%,20µM*
COc1ccc(NC(=O)C(NC(=O)C2CCC(C)CC2)C(C)C)cc1 (stereo unspecified),-1.1%,4.8%
O=C(COC(=O)CCc1nc2ccccc2s1)Nc1ncc(Cl)cc1Cl,-5.6%,-7.9%
CCSc1ncc(Cl)c(C(=O)N(Cc2ccc(N(C)C)cc2)Cc2ccco2)n1,-6.1%,-22.4%
Cc1nccc2c1[nH]c1ccccc12,?,39.8µM*!
COc1ccc(C(=O)N/N=C(/C)c2ccc(N3CCCCC3)cc2)cc1,-14.8%,?
Cc1cc(C)c2sc(N3CCN(C(=O)C4CC4)CC3)nc2c1,-5.6%,?
Cc1onc(-c2c(F)cccc2Cl)c1C(=O)OCC(=O)NC(c1ccccc1)c1ccccc1,-3.9%,31.6µM*
